Measured values reported in PubChem BioAssay AID2553 (Johns Hopkins Ion Channel Center, 2010).
Out of some 310,000 compounds screened, about 3,300 (1.1%) were called active.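 Rule for the calls: active = B-score under library mean minus 3 SD, initial fluorescence not abnormally high, positive integrated signal ratio; inactive = the rest.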 Shown is part of a subset that was picked to be rich in actives.

What follows are compounds tested against Short transient receptor potential channel 6 (Mus musculus) (UniProt Q61143) (assay: mouse TRPC6 channel inhibitors, primary screen, cell-based, HEK293, membrane potential dye (AID 2553;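 for B-score: B-score derived from integrated fluorescence ratio over the kinetic read; more negative B-score means stronger inhibition of depolarization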)). Details: ACh-evoked depolarization, at 10 µM; stronger effect = lower value.
Short transient receptor potential channel 6 (Mus musculus), sequence (Q61143 whole entry, looked up): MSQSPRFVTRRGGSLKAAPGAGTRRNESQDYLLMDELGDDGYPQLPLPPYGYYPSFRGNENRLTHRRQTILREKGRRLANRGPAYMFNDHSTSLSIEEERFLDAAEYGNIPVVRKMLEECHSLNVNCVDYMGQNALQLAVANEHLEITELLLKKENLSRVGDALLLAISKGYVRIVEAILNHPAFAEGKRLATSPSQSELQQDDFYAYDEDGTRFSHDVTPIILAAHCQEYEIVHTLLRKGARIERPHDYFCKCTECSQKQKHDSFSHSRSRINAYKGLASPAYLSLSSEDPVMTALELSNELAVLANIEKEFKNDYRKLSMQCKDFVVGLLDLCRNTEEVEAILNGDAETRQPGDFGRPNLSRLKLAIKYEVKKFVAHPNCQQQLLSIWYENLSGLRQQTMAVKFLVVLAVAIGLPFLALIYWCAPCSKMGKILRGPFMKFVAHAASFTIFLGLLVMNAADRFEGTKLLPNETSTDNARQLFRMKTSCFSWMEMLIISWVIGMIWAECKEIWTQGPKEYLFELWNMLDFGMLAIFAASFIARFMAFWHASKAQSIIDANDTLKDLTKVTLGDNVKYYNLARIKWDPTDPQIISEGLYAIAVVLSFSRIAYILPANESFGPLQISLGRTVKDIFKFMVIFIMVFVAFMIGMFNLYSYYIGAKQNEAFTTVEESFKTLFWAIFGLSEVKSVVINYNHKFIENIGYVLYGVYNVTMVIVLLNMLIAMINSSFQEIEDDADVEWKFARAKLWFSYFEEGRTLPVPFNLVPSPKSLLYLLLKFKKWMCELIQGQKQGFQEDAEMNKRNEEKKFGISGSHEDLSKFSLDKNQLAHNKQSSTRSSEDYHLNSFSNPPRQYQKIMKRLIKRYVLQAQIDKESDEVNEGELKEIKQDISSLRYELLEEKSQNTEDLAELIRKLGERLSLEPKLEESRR

Compound | B-score
O=C(NC1C2CC3CC(C2)CC1C3)c1ccc(N2CCNCC2)c([N+](=O)[O-])c1 (stereo not drawn) | -6.41 (active)
Cc1ccc2c(c1)N(CC(=O)N1CCC(O)CC1)C(=O)CO2 | inactive
COC(=O)c1sccc1-n1cccc1C(=O)C(=O)N1CCCCC1 | inactive
Cc1cc(OCCCCOc2ccc(C#N)cc2)ccc1[N+](=O)[O-] | inactive
O=[N+]([O-])c1ccccc1Nc1ccc(O)cc1 | -5.49 (active)
CCN(Cc1ccncc1)C(=O)c1cccc(S(=O)(=O)N2CCOCC2)c1 | inactive
COc1ccc(CCN2C(=O)CC(N3CCC(C(N)=O)CC3)C2=O)cc1OC (stereo not drawn) | inactive
CCN1CCC2(CCN(Cc3cn[nH]c3-c3ccc(OC)c(F)c3)C2)C1 (stereo not drawn) | inactive
CCOc1ccc(NC(=O)CSc2nncn2C)cc1 | inactive
Fc1ccccc1Cn1cnc(NC(=S)NCCc2ccccc2)n1 | inactive
O=C(NCc1ccccc1)C1C(=O)N(Cc2ccccc2)C(=O)C1C1(O)CCCC1 (stereo not drawn) | inactive
CCN(CC)CCCNC(=O)COc1ccc2oc3c(c2c1)CCCC3 | inactive
COc1ccc(-c2nonc2NC(=O)c2oc3ccc(F)cc3c2C)cc1OC | inactive
Cc1cc(N2CCN(S(=O)(=O)c3ccc(C)c(C)c3)CC2)c2ccccc2n1 | -5.95 (active)
Cc1cc(-n2cnc(-c3cn(C)nc3C)n2)no1 | inactive
Cc1ccc(NC(=O)[C@H](Cc2ccccc2)NC(=O)C2CCNCC2)cc1 | inactive
CCc1nc(NCCO)c(C#N)c2c1CCCC2 | inactive
COc1ccc(Br)cc1/C=N/n1c(C)nnc1C | -5.36 (active)
O=C(CN1CCOC1=O)N1CCCC(Nc2ccc(F)c(F)c2)C1 (stereo not drawn) | inactive
O=C(C[n+]1ccc2c(c1)nnn2-c1ccccc1)c1ccc(Cl)cc1 | -5.81 (active)
CC(=O)Nc1ccc(S(=O)(=O)NC2(C(F)(F)F)C(=O)NC(C)=C2C#N)cc1 (stereo not drawn) | inactive
OCCC1CN(Cc2ccc3nsnc3c2)CCN1C1CCCCC1 (stereo not drawn) | -5.65 (active)

Compound | B-score
CC(C)(C)Nc1nc(-c2ccccn2)nc2ccccc12 | -6.28 (active)
NC(=O)COc1ccc(/C=N/NC(=O)C2CCCN2S(=O)(=O)c2ccc(Cl)cc2)cc1 (stereo not drawn) | inactive
CCOC(=O)C1CCN(Cc2c(C(=O)N3CCOCC3)nc3c(C)cccn23)CC1 | inactive
COc1ccccc1C(=O)Nc1ccc(Nc2ccccc2)cc1 | inactive
COc1ccc2[nH]cc(CCN3C(=O)c4ccc(C(=O)O)cc4C3=O)c2c1 | inactive
COc1ccccc1C(CNC(=O)c1cccc(NS(=O)(=O)c2ccc(Br)cc2)c1)N(C)C (stereo not drawn) | -5.61 (active)
Cc1ccc(NC2CCCN(C(=O)CCC3(C)CC3)C2)cc1C (stereo not drawn) | -5.8 (active)
CCc1ccc(NC(=O)Cn2ncn3c(cc4ccccc43)c2=O)cc1 | inactive
Cc1cccc(-[n+]2c(-c3cccc(Br)c3)[nH]c3nc4ccccc4nc32)c1 | -6.45 (active)
CCOC(=O)c1cc2c(n(-c3ccc(C)cc3)c1=O)CCCC2=O | inactive
Nc1nc(-c2ccccc2)cc(-c2ccccc2)n1 | inactive
CC1CC(C)CN(CCOc2cccc3ccccc23)C1 (stereo not drawn) | inactive
Cc1ccc2nc3c(cc(C(=O)NCCc4ccccc4)c(=N)n3CC3CCCO3)c(=O)n2c1 (stereo not drawn) | inactive
O=S(=O)(Cc1nnnn1-c1ccccc1)c1ccccc1 | inactive
O=C(N/N=C\c1cccnc1)c1cc(-c2ccccc2)nc2c(Cl)cccc12 | inactive
O=C(CN1C(=O)CSC1=O)N1CCCC(Nc2ccc(F)cc2)C1 (stereo not drawn) | inactive
CCOC(=O)C(CCOc1cccc(CC)c1)C(=O)OCC | inactive
COc1ccc2c(C)cc3nnnn3c2c1 | inactive
CC1CN(C(=O)c2cc(COc3c(F)cccc3F)on2)CCN1C (stereo not drawn) | inactive
COc1ccc(Cn2c(-c3ccc(Cl)cc3)c[n+]3ccccc23)cc1 | -7.95 (active)
O=C(O)CSCc1ccc(C(=O)O)o1 | inactive
O=C(NCCc1c[nH]c2ccccc12)C1CCN(Cc2ccc(Br)cc2)CC1 | -5.11 (active)

Compound | B-score
Cc1nc(NCCN)c(C#N)c2c1COC(C)(C)C2 | inactive
CC1(C)O[C@H]2CC(=O)OCC23[C@H]2CC[C@@]4(C)[C@H](c5ccoc5)OC(=O)[C@H]5O[C@]54[C@]2(C)C(=O)C[C@@H]13 (stereo partly drawn) | inactive
CCCC(=O)C1CCN(Cc2ccccc2)CC1 | inactive
Clc1ccc(-n2nnnc2-c2cnc(-c3ccccn3)nc2-c2cccs2)cc1 | -6.02 (active)
COc1cc([N+](=O)[O-])cc([N+](=O)[O-])c1NC(=O)N1CCOCC1 | inactive
CCOC(=O)C1=C(CN2CCc3ccccc32)NC(=O)NC1c1ccc(Cl)cc1 (stereo not drawn) | inactive
CCCOc1ccc(C2c3c(oc4cc(C)c(C)cc4c3=O)C(=O)N2CCCN2CCOCC2)cc1 (stereo not drawn) | inactive
Cc1ccc(NC(=S)N(CCCN2CCCC2)Cc2cccn2Cc2ccc(Cl)cc2)cc1 | -5.03 (active)
CCOCCCNCc1cc(Br)ccc1OCC | inactive
CC(Nc1nc(N2CCOCC2)nc2ccccc12)c1ccccc1 (stereo not drawn) | inactive
O=C(Nc1ccc(OCC(=O)N2CCOCC2)cc1)c1cc(F)c(F)cc1Cl | inactive
CCN(C(=O)COC(=O)c1ccc(COc2ccc3c(C)cc(=O)oc3c2)cc1)C1CCS(=O)(=O)C1 (stereo not drawn) | inactive
CCNC(=S)NNC(=O)C1CCN(Cc2ccccc2)CC1 | inactive
CC1CCN(c2ccc([N+](=O)[O-])c(SCCO)c2)CC1 | inactive
CCc1ccc(NC(=O)CS(=O)CC(=O)N2CCN(c3ccccc3F)CC2)cc1 (stereo not drawn) | inactive
COc1ccc(OC)c(C(=O)c2ccc(C(=O)N3CCN(Cc4csc(C)n4)CC3)cc2)c1 | inactive
COc1ccc(C(=O)Nc2nc(-c3ccc(S(=O)(=O)N4CCOCC4)cc3)cs2)cc1 | inactive
O=C(CCCN1C(=O)c2cccc3cccc(c23)C1=O)N1CCN(Cc2ccc3c(c2)OCO3)CC1 | -6.03 (active)
O=C(Cn1cc(-c2nnnn2-c2ccc(Cl)cc2)c(=O)c2ccccc21)c1ccccc1 | inactive
COc1ccc(C(=O)N2CCc3cc(OC)c(OC)cc3C2c2cccc([N+](=O)[O-])c2)cc1 (stereo not drawn) | inactive
COc1ccc(Br)cc1/C=N/Nc1ccc(Cl)c(C(=O)O)c1 | inactive
COc1cc2c(cc1OC)C(c1cccc([N+](=O)[O-])c1)=NCC2 | inactive

Compound | B-score
COc1ccc(Cl)cc1C(=O)NNC(=S)NC(=O)/C=C/c1ccco1 | inactive
CC(C)Cc1nc(N2CCOCC2)c(C#N)c2c1CCC2 | inactive
Cc1cccc(NC(=S)Nc2ccc(Br)cc2)c1 | inactive
O=c1c(-c2ccc(Cl)cc2)[n+]([O-])c2ccccc2n1OCc1nc2ccccc2[nH]1 | inactive
O=C1N(c2ccc(Cl)cc2)C(c2ccc(Cl)cc2)N2CCCN12 (stereo not drawn) | inactive
O=C(NCCc1ccccc1)c1ccc2c(c1)N(Cc1ccccc1)CCS2 | inactive
CCN(CC)C(=O)CSc1ncnc2c1cnn2-c1ccccc1 | inactive
O=[N+]([O-])c1ccccc1/C=C/CN1CCC(O)CC1 | inactive
C=C(C)c1cccc(C(C)(C)NC(=O)NC2CCCC2)c1 | inactive
CCOCCCNc1nc(-c2ccccc2)nc2ccccc12 | inactive
Cc1c(-c2ccccc2)n[nH]c1C(=O)N=Nc1c(O)[nH]c2ccccc12 | inactive
CCOc1ccc(C2/C(=C(/O)c3ccc4c(c3)CC(C)O4)C(=O)C(=O)N2CCCn2ccnc2)cc1 (stereo not drawn) | inactive
CCN(CC)CCn1c2ccc(Cl)cc2c2nc(C)sc21 | -7.92 (active)
C=C(C)Cn1c(C)cc(C)c(S(=O)(=O)c2ccccc2C)c1=O | inactive
CC1CCC(NS(=O)(=O)c2ccc3c(c2)CC(=O)N3)CC1 (stereo not drawn) | inactive
Cc1ccccc1Cn1c(=O)[nH]c2ccccc21 | inactive
CC(=O)c1c(O)cc2n(c1=O)-c1ccc(Cl)cc1C2(C)C | inactive
COc1ccnc(Oc2ccccc2)n1 | inactive
COc1cccc(NC(=O)C/C(C)=N/NC(=O)C2CCCCC2)c1 | inactive
CCOc1ccc(Nc2nc(Cl)nc(N3CCN(c4ccc(OC)cc4)CC3)n2)cc1 | inactive
Cc1csc2ncc(C(=O)N(Cc3ccccc3)c3ccccn3)c(=O)n12 | inactive
Cc1ccccc1-n1nnnc1SCCCC(=O)c1ccc(F)cc1 | inactive

Compound | B-score
Cc1ccccc1CSc1nnc(CCCCCNC(=O)OC(C)(C)C)o1 | inactive
O=C(c1cccc(-n2cccc2)c1)N1CCN(S(=O)(=O)c2ccc(F)cc2)CC1 | -5.32 (active)
CCS(=O)(=O)N1CCC(C(=O)N2CCN(c3ccccc3)CC2)CC1 | inactive
NNC(=O)C1CCCn2c1nc1sc3c(c1c2=O)CCCC3 (stereo not drawn) | inactive
CCc1ccc(-c2cc(C(=O)NN3CCN(C)CC3)c3ccccc3n2)cc1 | -5.25 (active)
COc1ccc(NC(=O)CN(C)C(=O)c2ccc(NC3CC3)c([N+](=O)[O-])c2)cc1 | inactive
CCOc1ccc(N2CC(C(=O)NCc3ccccn3)CC2=O)cc1 (stereo not drawn) | inactive
Cc1cccc(-c2nc(Nc3ccc(O)cc3)c3ccccc3n2)c1 | inactive
Cc1ccccc1-n1nc(C)c2c1N=C1C(Cl)=CC(Cl)=CN1C2c1ccc(C(=O)O)cc1 (stereo not drawn) | inactive
CN(C)/C=C/C(=O)c1cnc2sccn2c1=O | inactive
CCCCn1c(=O)c(C(C)=O)c(O)c2ccccc21 | inactive
CC(=O)c1cc(NC(=O)c2ccccc2)c(=O)oc1/C=C/N(C)C | -5.52 (active)
COc1ccc(NC(=O)CSc2nc(SC)ns2)c(OC)c1 | inactive
COc1c(C=O)c(CCN(C)C(=O)c2ccc(F)cc2)cc2c1OCO2 | inactive
Cc1cc(Nc2ccc(N3CCOCC3)cc2)c2cccc(C)c2n1 | -7.55 (active)
O=C1c2ccccc2C(=O)c2c1cccc2N1CCN(CCO)CC1 | -11.5 (active)
CCCCc1cc2c(s1)CCCC/C2=N/O | inactive
COc1ccc(C(=O)N/N=c2\oc3ccccc3cc2C(N)=O)cc1 | inactive
Cc1ccc2nc(Nc3ccccc3)cc(C)c2c1 | inactive
CCCC(=O)Nc1ccc(Cl)c(NC(=O)c2ccc(Br)o2)c1 | inactive
